Measurements as given in the supplement of paper PMC6555819.

Each sequence was assayed on THRa:RXRa (NR concentration 90 nM, RXRa partner concentration 90 nM) (assay: PBM binding z-score (relative to random genomic background probes); higher = stronger binding; sequences stand for … in GC…GCGATTGACAGCGTAGAATGAAGG).
Procedure, shortened: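 Ligand-free nuclear receptor dimers were applied to custom Agilent 4×180K protein-binding microarrays whose double-stranded probes carried direct-repeat seeds, single-nucleotide variants, half-site ablations and random human genomic background sequences in 34-nt variable regions. Incubation lasted 1 h. Binding z-scores were computed against the random background probes from regression-normalized fluorescence.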

Row | Sequence | PBM binding z-score
1 | CGAGACAGGTGAAAGGTAACTCAGTCTGGTACGC | 0.861
2 | TGAATGAGGTTATAAGAGCAGGGAACGTTGCAAA | 1.66
3 | CCTGCTAGGTGATGGTCAGCTAATCTACAGTATG | -0.498
4 | TCTGCTAGGTCAGTTGGTCAACTAACGAGCTGCC | 1.43
5 | TCATGTAGATCAATAGAGGTTAAGAAAGTGCGCT | 2.31
6 | TGAATGAGGTTAGAAGATCAGGGAACGTTGCAAA | 1.13
7 | CCGACAGGGGCAGAAAGGTTACCATACCATCCGG | 1.14
8 | CCGGCTGGGGCAAGGTTACCATAACGCACAGCCA | 1.03
9 | TTACCAAGGTGTGCTGAGGTCGTTGATCCAACTC | 3.24
10 | GGAACGAAGGCAAGTTGATAGCAGAGTTTGATGG | -0.824
11 | ATATGCAGGTTACATCCGGGTCATTCAGGCTATG | 3.97
12 | CCTACTGGGCCACGAAAGTTCATTGATTCAGTGA | 1.74
13 | ATATGTAGGTTGCATCCGGGTCATTCAGGCTATG | 3.03
14 | TCTTATAGGTAATACAGGTGAAAGTCGGCATCTA | 1.09
15 | TCGAGTAGGTTAGTCGAGGCATTCAGCCAACATA | 0.444
16 | CCAAGTAGGTTATGGGGCATTCAGGCAACGGTGA | 0.508
17 | ATTTGTAGGTTAAGGGTCATTCAGGTTGGTTCGC | 3.76
18 | TCTTGTAGATCAAGCAGATTAAGAAAGCCTGAGT | -0.439
19 | GTACCAAGGTGAATAGGTCGATGATGAGTAGGCG | 1.52
20 | CATACAGGATCAGCTAGGCCAGAGTAGGGACGGC | -0.122

Row | Sequence | PBM binding z-score
21 | ACAGACAGGTGAGTGAATGTAACTCAGCTGGACG | 0.0176
22 | TGAATGAGGTTAAAGATCATGGAACGTGGCGTCG | 2.79
23 | CAAACTAGGACACAGAGGTCAAAGTCCGTGCGTA | 4.36
24 | CGTCCAAGGTGAATGCTAGGTCAGTGAAAGCATT | 3.27
25 | TTTTGTAGATCAGCAGGTTAAGAAAGCTGGCCAA | 0.144
26 | TGAATGAGGTTAGAGATCAGGGAACGTGGCGTCG | 1.39
27 | TCATATAGGTAAATGCCAGGTGAAAGTCCGATCT | 2.02
28 | CCTACTGGGCCACAAAAGGTCATTGATTCAGTGA | 3.73
29 | CATACTGGGCCATCAGGTCATTGATATCAACGTT | 3.29
30 | ATATGTAGGTTACATCCGCGTCATTCAGGCTATG | 0.526
31 | GCAGACAGGTGAAACGCAGGTAACTTAGGGTGGC | 1.55
32 | ATATGTAGGTTAGCTGGGGTCTTTCAGACTAGGC | 3.67
33 | GCTTGTAGATCAATGTTAAGAAAGACTAAGCTAA | -0.166
34 | ACCCGGAGGACAAAGGTCAGAGCTACGCCAGTGA | 3.4
35 | ACTTACGGGTCAACGATGTTATAGCACGCGTATA | 2.76
36 | CCTACTGGGCCACGAAAGATCATTGATTCAGTGA | -0.0965
37 | CCTACTGGGCCATCAGGTCCTTGATATCAACGTT | 0.183
38 | GCTTCTAGATCAAGGTTAAGAAAGACTAAGCTAA | 1.16
39 | CAAACTAGGTCACCGGAAGCTCAAAGTCCGCATG | 3.38
40 | CGTCAAAGTTCAACTAAGGGAACGTAAAGCACGC | 4.49
